{"source": "PubChem BioAssay AID641", "about": "(Vanderbilt High Throughput Screening Facility, 2007)", "note": "Hit rate of the full screen: of about 58,000 compounds, about 3,400 (5.9%) were called active. The list comes from a sample in which actives are over-represented; it also holds similar structures and randomly drawn compounds. Values without a mark were called inactive.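 The calls were made as follows: active = luminescence count or its row- and column-corrected plate score outside the 99.7% band of the plate's sample wells, on either side; inactive = the rest.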", "data": [{"biological_target": "D(1A) dopamine receptor (Homo sapiens) (UniProt P21728)", "sequence (P21728 whole entry, looked up)": "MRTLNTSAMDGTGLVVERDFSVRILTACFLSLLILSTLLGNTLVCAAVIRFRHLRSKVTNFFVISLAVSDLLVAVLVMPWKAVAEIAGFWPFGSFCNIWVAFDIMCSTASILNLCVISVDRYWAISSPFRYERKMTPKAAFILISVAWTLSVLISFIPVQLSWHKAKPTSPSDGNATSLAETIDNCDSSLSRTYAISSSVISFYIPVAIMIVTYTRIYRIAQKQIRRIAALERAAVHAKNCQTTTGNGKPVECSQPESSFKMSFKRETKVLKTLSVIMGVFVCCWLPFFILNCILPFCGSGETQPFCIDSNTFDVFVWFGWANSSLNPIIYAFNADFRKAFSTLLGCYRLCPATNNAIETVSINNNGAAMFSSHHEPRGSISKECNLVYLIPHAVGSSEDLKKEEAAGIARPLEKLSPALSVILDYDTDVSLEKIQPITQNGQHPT", "assay": "D1 CRE-luciferase signal change, two-sided – cell-based, HEK293 D1, dopamine EC30, D1 allosteric modulator project, primary screen (AID 641)", "conditions": "dopamine EC30 potentiation, at 10 µM, actives deviate in either direction", "values": [{"compound": "O=C(CSc1ncccn1)NCCc1ccccc1", "B-score": 0.879}, {"compound": "Nc1c(C(=O)NCc2ccccc2)nnn1Cc1cccc(Cl)c1", "B-score": 0.392}, {"compound": "Fc1cc(F)c2nc(N3CCOCC3)sc2c1", "B-score": 0.966}, {"compound": "Cc1cc2cc(CNC(=O)c3ccc(S(=O)(=O)N4CCOCC4)cc3)ccc2[nH]1", "B-score": 0.133}, {"compound": "Cn1c(C(=O)NCCCN2CCCCC2)cc2sccc21", "B-score": -0.452}, {"compound": "Cc1cccc(NC(=O)C2CCN(S(=O)(=O)c3cccc4cccnc34)CC2)c1", "B-score": -1.64}, {"compound": "CC1(C)CC(=O)C(C=NCCC2=CCCCC2)=C(O)C1", "B-score": 1.52}, {"compound": "COc1cccc(C2/C(=C(/O)c3ccncc3)C(=O)C(=O)N2CCCN(C)C)c1", "note": "(stereo unspecified)", "B-score": "-3.02 (active)"}, {"compound": "COc1ccc(OC)c(NC(=O)Cn2c(=O)oc3ccccc32)c1", "B-score": 0.945}, {"compound": "CCCN1C(=O)C(NS(=O)(=O)c2ccc(N)cc2)(C(F)(F)F)C(C(=O)OC)=C1C", "note": "(stereo unspecified)", "B-score": -0.0535}, {"compound": "Cc1cc(NC(=O)Nc2ccccc2)n(-c2ccccc2)n1", "B-score": -0.331}, {"compound": "CN(C)c1nc(N)nc(CSc2nnnn2-c2cccc3ccccc23)n1", "B-score": "7.63 (active)"}, {"compound": "CCOC(=O)N1CCN(CC(=O)c2ccc3c(c2)CCN3)CC1", "B-score": -0.515}, {"compound": "N#CCCN1CCN(S(=O)(=O)c2ccc(S(=O)(=O)NC3CC3)cc2)CC1", "B-score": -0.0246}, {"compound": "CCOC(=O)c1cc2n(c1N)-c1ccccc1C2=O", "B-score": 1.46}, {"compound": "COc1ccc(S(=O)(=O)N2CCN(c3ncnc4c(-c5ccccc5)nsc34)CC2)cc1", "B-score": -0.0486}, {"compound": "CCCN1Cc2cccc(C(=O)NCc3ccccc3)c2C1=O", "B-score": "11.5 (active)"}, {"compound": "CCCn1c(=O)c2[nH]c(C3CCCC3)nc2n(CCC)c1=O", "B-score": "20 (active)"}, {"compound": "COc1cccc(N2CC(C(=O)Nc3c(C)cccc3C)CC2=O)c1", "note": "(stereo unspecified)", "B-score": 0.869}, {"compound": "Cc1cccc(OCc2nnc(SCC(=O)N3CCN(C(=O)c4ccco4)CC3)n2C)c1C", "B-score": -0.00929}, {"compound": "Cc1nnc(NC(=O)CSc2nccn2-c2cccc(C)c2C)s1", "B-score": -0.587}, {"compound": "O=C(CN1C2CCC1CC(NC(=O)C1CC1)C2)NCc1ccccc1", "note": "(stereo unspecified)", "B-score": 0.0586}, {"compound": "Cc1sc2c(c1C)c(=O)n(-c1ccccc1)c1nncn21", "B-score": 0.694}, {"compound": "CCC(=O)N1c2ccc(S(=O)(=O)CCC(=O)N3CCN(c4ccccc4)CC3)cc2CC1C", "note": "(stereo unspecified)", "B-score": 0.966}, {"compound": "CCOc1ccc(-c2nnc3ccc(SC)nn23)cc1", "B-score": "-4.57 (active)"}, {"compound": "CCc1ccc(N(CC)c2ncnc3nc[nH]c23)cc1", "B-score": -4}, {"compound": "CCCCCC(=O)Nc1ccc2oc(-c3ccncc3)nc2c1", "B-score": -0.0351}, {"compound": "CCCCc1c(O)nc2n(c1=O)CCS2", "B-score": "3.41 (active)"}, {"compound": "COc1cccc(NC(=O)CN(C)S(=O)(=O)c2ccc(C)cc2)c1", "B-score": -0.881}, {"compound": "CC(=O)NCCc1ccc(S(=O)(=O)N(C)C2CCS(=O)(=O)C2)cc1", "note": "(stereo unspecified)", "B-score": 1.13}, {"compound": "CCOC(=O)C1CCc2nc3ccccc3c(=O)n21", "note": "(stereo unspecified)", "B-score": -0.327}, {"compound": "O=C(CN1CCN(c2nc(-c3ccccc3)cs2)CC1)NCc1ccc2c(c1)OCO2", "B-score": -0.0459}, {"compound": "CCC1(C)Cc2c(sc3nc4n(c(=O)c23)CCCS4)CO1", "note": "(stereo unspecified)", "B-score": "2.42 (active)"}, {"compound": "O=C(Nc1ccc2c(c1)OCCO2)C1CCCN(c2ncccn2)C1", "note": "(stereo unspecified)", "B-score": "-3.93 (active)"}, {"compound": "COc1ccccc1CNC(=O)C1CCCN(S(=O)(=O)c2cccc3cccnc23)C1", "note": "(stereo unspecified)", "B-score": -0.155}, {"compound": "O=C(O)c1cc(S(=O)(=O)N2CCCCCC2)c(Cl)cc1Cl", "B-score": -0.949}, {"compound": "CCOc1ccc2[nH]c(=O)c(C(c3nnnn3CCOC)N3CCOCC3)cc2c1", "note": "(stereo unspecified)", "B-score": "10.2 (active)"}, {"compound": "CCNc1nc(NCC)nc(N(C)n2cnnc2)n1", "B-score": "6.74 (active)"}, {"compound": "CC(=O)Nc1ccc(-c2nn3c(C)nnc3s2)cc1C", "B-score": 0.141}, {"compound": "Cc1nc2c(-c3ccc(F)cc3)c(C)nn2c(C)c1CCC(=O)N1CCN(c2ccccn2)CC1", "B-score": -0.178}, {"compound": "COC(=O)c1cnn2c(C(F)(F)F)cc(-c3ccco3)nc12", "B-score": 1.18}, {"compound": "O=C(CSc1nnc2ccccn12)c1ccccc1", "B-score": -0.291}, {"compound": "C=CCSc1nc2ccccc2[nH]1", "B-score": -0.468}, {"compound": "O=C(COC(=O)c1ccc2c(c1)OCCO2)NCc1ccccc1", "B-score": 0.524}, {"compound": "Cc1cccc(-n2nc3c(c2NC(=O)c2ccc(Br)o2)CSC3)c1C", "B-score": 0.109}, {"compound": "COc1ccc(C2CC(=O)C=C(NCC3CCCO3)C2)cc1", "note": "(stereo unspecified)", "B-score": 0.013}, {"compound": "CCn1c(SCC(=O)Nc2ccccc2F)nc2c(c1=O)SC(C)C2", "note": "(stereo unspecified)", "B-score": 0.8}, {"compound": "CCOC(=O)Cc1c(C)nc2c(C#N)c(C)nn2c1C", "B-score": -0.671}, {"compound": "NC(=O)c1ccsc1NC(=O)c1ccco1", "B-score": 0.317}, {"compound": "CCCN1C(=O)C(NC(C)=O)c2cc(OC)ccc21", "note": "(stereo unspecified)", "B-score": 0.478}, {"compound": "CC(C)NS(=O)(=O)c1ccc(NC(=O)c2cccnc2)cc1", "B-score": 1.41}, {"compound": "COC(=O)c1nc(NC(=O)c2ccc(Cl)cc2)n[nH]1", "B-score": -0.0452}, {"compound": "COc1ccc(NS(=O)(=O)c2ccc(NC(C)=O)cc2)cc1OC", "B-score": -0.458}, {"compound": "O=C(c1cc(-c2cccc(O)c2)on1)N1CCc2ccccc2C1", "B-score": -0.88}, {"compound": "CC(CNC(=O)c1ccc(Br)o1)NC(=O)c1ccc(Br)o1", "note": "(stereo unspecified)", "B-score": -0.012}, {"compound": "COc1ccc(C2CC(c3ccc(Cl)cc3Cl)Nc3nc(N)nn32)cc1OC", "note": "(stereo unspecified)", "B-score": -0.179}, {"compound": "COc1ncnc2c1N=C1CC(C)(C)CC(N)=C1S2", "B-score": "3.41 (active)"}, {"compound": "CCOC(=O)c1c(C2CC2)csc1NC(=O)CSCc1c(C)noc1C", "B-score": "-3.6 (active)"}, {"compound": "O=C(Nc1cccnc1)c1ccc2c(c1)OCO2", "B-score": -0.0115}, {"compound": "c1coc(-c2nc3nc4ccccc4n3nc2-c2ccco2)c1", "B-score": "2.64 (active)"}, {"compound": "CCc1nc(C)cn1S(=O)(=O)c1cc(OC)c(C)cc1C", "B-score": -0.851}]}]}
